Measured values published in the supplement of paper PMC3334620.
In all, about 33,000 sequences were measured (“E-score (-0.5 to 0.5)”: median about -8e-05, highest 2% from about 0.23 on). The sample as a whole holds a higher share of the highest values than the screen did.

The sequences below were run against T1, Nrg2 (UniProt P38082) (assay: PBM E-score (8-mer binding enrichment) (E-score (-0.5 to 0.5)); higher = stronger / more preferred TF binding). Settings: protein concentration: 100 nM; construct: GST-full length.
T1 sequence: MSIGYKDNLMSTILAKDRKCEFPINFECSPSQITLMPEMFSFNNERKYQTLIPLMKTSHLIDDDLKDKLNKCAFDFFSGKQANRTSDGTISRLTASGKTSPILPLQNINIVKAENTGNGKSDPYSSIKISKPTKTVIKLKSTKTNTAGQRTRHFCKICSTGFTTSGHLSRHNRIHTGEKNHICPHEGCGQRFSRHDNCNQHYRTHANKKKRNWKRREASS
Protocol: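 Universal 'all 10-mer' protein binding microarrays (Agilent AMADID 015681) probed with GST-tagged S. cerevisiae TFs (full-length or DBD) made by in vitro transcription/translation (PURExpress), about 100-200 nM. Bound TF was detected with fluorescent anti-GST. Each ungapped 8-mer (which stands for itself and its reverse complement) is scored by the PBM enrichment score (E-score), a modified Wilcoxon-Mann-Whitney statistic from -0.5 to +0.5, computed with the Universal PBM Analysis Suite. Scale: above 0.35 generally sequence-specific binding.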

Sequence	PBM E-score
ACGTCATC	-0.0886
ACAGGGCA	0.195
TCTCTTAA	0.123
AGTAAGGC	-0.036
ACCCTCCT	-0.14
CAAATCTA	0.101
AAGGGACG	0.207
TCACTACA	0.24
ACAGTTTC	0.259
GCAGCGTA	-0.128
CGGAACCG	-0.162
GTCTTTCA	-0.177
AGACCAAT	-0.00568
AGCCTGGG	-0.159
CGGCAGAA	0.154
CAACTTAG	0.221
TCCAGGGA	0.242
AGTATACG	0.0367
AAGTCCGA	-0.0535
CGGCCTTA	0.0601
AAGTACTC	-0.0318
AGTTTGAC	-0.104
TCCTAAAA	-0.251
ATGATCTA	0.236
AACCTCTA	-0.1

Sequence	PBM E-score
ATTGGTCA	0.0477
AACCCCAG	0.237
CAATCGCC	0.00157
CATGCAAA	0.246
AGGCATCC	-0.161
AATAAAGT	0.252
AGTCCCAC	-0.079
AACACTAG	0.152
CGCGCACC	0.14
ATTGCAAA	0.127
GAGGCCGA	-0.0441
AATCGCGG	0.162
ACCGAACC	-0.254
GGGACCTA	0.245
CGCATTGC	0.148
AGATCAAA	0.0337
AGCGCGAG	0.0635
AAACTCTG	0.102
GGACAAAA	0.159
AGAATACC	0.191
GGGACGAA	0.0439
AAATGATA	0.225
CAACCGCA	0.0352
AAGGGTAG	0.0465
AATATTCG	0.177

Sequence	PBM E-score
CTTCTCTA	-0.137
CGTTTGAA	0.00719
ACCAACAT	0.0787
GAACTGTC	0.0447
AAGCGCTC	0.0396
GGCTGTTA	-0.00387
CGTAGGAA	-0.0744
TCAGAGCA	-0.0393
CCACCGAA	0.0334
CCTCGTAC	0.0199
AATTTCCG	0.206
CCCATGGG	0.323
CAGGGACA	0.371
ACAAGGAC	-0.0546
ACACTAAA	0.271
CTTTCACC	-0.0112
AATAAGAG	0.115
ATCTAGAA	-0.0175
CCTATATA	0.0688
AACCTATG	-0.101
AAAGGGTC	0.318
AACTACTA	0.296
AATGGAAT	0.241
AGCAAGAA	0.0497
CAGCAACG	0.251

Sequence	PBM E-score
CTAGATGA	-0.0603
ATTTCGGG	0.037
AAGAATCC	0.0617
CTTTGGAA	-0.152
AGCGTCGG	-0.0319
CTTAACGA	0.123
AAAACGCG	0.285
CAGCTGGA	0.123
AGGGACGG	-0.0133
CAGACCTG	-0.119
TCCAATAA	0.0718
AAATAATA	0.203
GGGAACCA	-0.231
CGCGAAGA	0.12
TCATATCA	0.0508
CGACAATA	0.235
CTATATAC	0.238
AACAAATG	0.0558
AATCTCAA	0.124
AATACAAT	0.106
ATACAATA	0.239
AATGCACC	0.0152
CTGTGCTC	0.0672
AATTGAGG	0.0708
AGGGTTAC	-0.14

Sequence	PBM E-score
ATCAATTG	0.15
CATGGCCA	-0.042
CTCATTTC	-0.0953
AGTAGATC	-0.0113
AAATTGGT	0.268
ACAGAGGC	-0.172
GCCGAAAC	-0.0148
ACCCTCCC	0.255
TGTTTGAA	-0.00474
CTTTCGCA	-0.0222
AGCGGTTG	-0.028
ATTAATGC	0.0582
GACAGCGA	-0.131
GGGGACCA	0.0565
CTGAGACA	0.0347
CTCATAGA	-0.061
CGCCCCAG	0.0362
CCCTGAAA	0.305
TAGAGCGA	-0.079
ACACTACA	0.108
CGCATATA	0.0344
AGGGTTTG	0.172
CCAACTAC	0.0973
GGGACAAA	0.11
TCCTGAGA	-0.0364

Sequence	PBM E-score
AAGAAAAG	-0.0237
GCGGATAC	0.0466
ACGGTTAG	-0.312
CCGCAGAC	-0.105
AGCTATGG	-0.0356
AACCGCGA	0.256
CCGCGCCG	-0.0754
AAACAATT	0.137
AGGCCGCC	-0.0684
AATGGCCA	-0.0344
ATATATAC	0.329
GGTCTTAA	-0.301
AATATAAA	0.233
CCCGACCG	-0.0769
ACCTCGCG	0.116
CTCAACCC	0.00526
ACACTGCT	-0.0746
ATTACAGA	0.0258
CGAAATCC	0.199
CGGGCCAG	-0.0425
AATTGCTG	0.257
ATTGAGAC	0.0341
AGTCCCTC	-0.0587
GCAGGGAC	0.28
AAATCGAA	0.111

Sequence	PBM E-score
GCAAACGA	0.0657
CAATACAG	0.125
ATATGGAG	0.147
ATCTCAAT	0.0327
GTTTGCGA	0.0803
ACTACTAC	0.0486
AGCAAATC	0.147
AGGGTTTA	0.235
CCTCGAGG	0.242
TGAATACA	0.0782
ATAATCCC	0.24
AATACCTA	0.144
ATGGTTCG	0.109
AGGGTACT	0.255
AAATCGCC	0.00869
TATGTTAA	-0.127
AGGGTACC	0.0534
GCTACCCA	-0.152
ATGAGATC	0.0358
TAAATAGA	-0.125
ACAGGGTG	0.0367
AGTGCTGA	-0.0594
AATCTCGC	0.235
CGGACACG	-0.0788
